We go through 40 compounds from PubChem BioAssay (NCI).

About 83,000 compounds went through this panel and 20% of them were active in at least one assay; those are over-represented in the sample as a whole.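 Cell lines were cultured in 96-well plates, exposed to a single compound concentration, and assessed for percent growth 48 hours later.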 The source made the active and inactive calls. The calls were made as follows: active = growth percent below 10; inactive = the rest.

The test system of the assay is MDA-MB-468 breast. Nature of the assay: NCI-60 one-dose screen, 48 h (100 = growth as untreated, 0 = no growth, -100 = all killed). Conditions: 10 µM unless noted.
In the case of `CNC(=O)NCC1OC(n2cnc3c(NC(=O)Nc4ccccc4)ncnc32)C2OC(C)(C)OC12` (stereo not given), the growth was 101% (inactive). On to `O=C(CN1C(=O)NC2NC(=O)NC21)N/N=C/c1ccccc1[N+](=O)[O-]` (stereo not given), for which the growth is 98.5% (inactive). For `Cc1csc(N/N=C/c2ccncc2)n1` the value was 107% (inactive); for `COc1ccc(C2=C(c3ccccc3)c3ccc(OC(C)=O)cc3OC2(C)C)cc1`, 86.2% (inactive). Under `Nc1c(Cl)cc(/C=C2\C=Cc3ccccc32)cc1Cl` stands 97.9% (inactive); under `Cc1ccc(/C=C/C(=O)c2ccc(-n3cc(CN4CCN(c5cc6c(cc5F)c(=O)c(C(=O)O)cn6C5CC5)CC4)nn3)cc2)cc1`, 77.1% (inactive). On to `CSc1nc(O)c(-c2ccccc2)c(=O)[nH]1`, for which the growth is 99.1% (inactive). Regarding `COc1ccc2c(c1)C(C)Cc1c(N(C)C)ncnc1N2C` (stereo not given), the growth was 29.9% (inactive).

Regarding `COC(=O)[C@]1(CCSC)N[C@H](c2cn(-c3ccccc3)nc2C)[C@@H]2C(=O)N(c3ccccc3)C(=O)[C@@H]21`, the growth is 108% (inactive). Under `CCOc1ccc(-c2nonc2NC(=O)c2cccc(C)c2)cc1OCC` stands 2.82% (active); under `COc1ccc2c(c1)O/C(=C\c1ncc([N+](=O)[O-])n1C)C2=O`, -7.9% (active); under `COC(=O)c1ccc(=O)oc1`, 105% (inactive). For `COc1ccc(OC)c([N+](=O)[O-])c1C(=O)CNC(C)=O` the value was 98% (inactive); for `CCOC(=O)c1sc(-c2ccc(OS(=O)(=O)c3ccccc3[N+](=O)[O-])c(C=O)c2)nc1C`, 55.4% (inactive). For `NC1=CC(=O)C(=O)c2cccnc21` the value was 81.3% (inactive); for `Clc1ccc(N/N=C(/c2ccccc2)c2ccccn2)nc1`, 4.13% (active); for `N=c1c2cc(-c3ccccc3)oc2ncn1/N=C/c1ccccc1`, 53.7% (inactive). For `CCCCCNCCCCCNc1cc(OC)cc2cccnc12`, the growth was 45.3% (inactive).

As to `Oc1ccc(CSc2nnc(-c3ccc(Oc4ccccc4)cc3)n2-c2ccccc2)c2cccnc12`, the growth is -2% (active). Under `COc1cc(/C=C2\CCCC3=C2N=C2SC(C)=CN2C3c2cc(OC)c(OC)c(OC)c2)cc(OC)c1OC` (stereo not given) stands -20.7% (active). Under `CN(C)c1ccc2nc3ccc(=[N+](C)C)cc-3oc2c1` stands -15.4% (active); under `N#Cc1c(N)nc2c(C#N)c(NC(=O)c3ccccc3)nn2c1-c1ccccc1`, 94.1% (inactive); under `O=c1c2cc(F)ccc2sc2c(NCCN3CCCC3)nc3ccccc3c12`, 65.8% (inactive). For `C=C1C(=O)O[C@H]2[C@H]1CC/C(COC(=O)NCc1c[nH]c3ccc(Br)cc13)=C\CC[C@@]1(C)O[C@@H]21` the value was -58% (active); for `CCc1c2c(nc3ccc(OCc4ccc(B5OC(C)(C)C(C)(C)O5)cc4)cc13)-c1cc3c(c(=O)n1C2)COC(=O)[C@]3(O)CC`, -42% (active); for `O=c1n(CC2CO2)c(=O)n(CC2CO2)n1CC1CO1` (stereo not given), 25.6% (inactive).

`Cc1cc(OC(=O)c2ccc([N+](=O)[O-])cc2)nc2[nH]c(=O)sc12`: the growth is 100% (inactive). Under `COc1ccc(Nc2ncnc3c2sc2nc(C)cc(C)c23)cc1` stands 95.1% (inactive); under `CCc1nc(C)cn1C(=O)OCc1nc2nc(Cl)nc(N3CCOCC3)c2[nH]1`, -54.6% (active); under `Cc1cc(Nc2cccc(C(F)(F)F)c2)n2c(nc3ccccc32)c1C#N`, -4.87% (active). Under `NC1=NC(c2ccccc2)N=C(Nc2ccccc2)N1` (stereo not given) stands 9.95% (active); under `O=C1C=C(SCCO)C(=O)c2ccccc21`, -42.6% (active).

In the case of `O=C(/C=C/c1cccc(F)c1)c1cccc(OCCCOc2cccc(C(=O)/C=C/c3cccc(F)c3)c2)c1`, the growth was 75.2% (inactive).

Turning to `COc1cc(-c2nc3ccc(C)cc3[nH]2)ccc1OCC(=O)N=Nc1c(O)[nH]c2ccccc12`, the growth was -85.9% (active).

For `O=C(CCl)Nc1ccc2c(c1)C(=O)c1ccccc1C2=O`, the growth is -19.1% (active). In the case of `C=C1CC2(OC1=O)C(=O)N(CCCCCCCN1C(=O)C3(CC(=C)C(=O)O3)c3ccccc31)c1ccccc12` (stereo not given), the growth was -17% (active). For `CC1(C=O)NC(=O)NC1=O` (stereo not given) the value was 101% (inactive); for `Cc1ccc(S(=O)(=O)O)c(C)c1`, 107% (inactive); for `O=[N+]([O-])c1cc(Cl)cc(Cl)c1O`, 104% (inactive).

With `CN(C)c1ccc(/C=C/c2ccnc3ccccc23)cc1N`, the growth is 5.88% (active).
